Here are results for 39 compounds from PubChem BioAssay (NCATS).

Inconclusive results are not listed. Entries that show only a call come without a potency. Active and inactive are the calls of the source. Calls follow the shape of the full dose curve.
Potency is read from the fitted curve at half-maximal effect.

Sequence of Nucleoprotein (Lymphocytic choriomeningitis virus (strain Armstrong)) (P09992 whole entry, looked up): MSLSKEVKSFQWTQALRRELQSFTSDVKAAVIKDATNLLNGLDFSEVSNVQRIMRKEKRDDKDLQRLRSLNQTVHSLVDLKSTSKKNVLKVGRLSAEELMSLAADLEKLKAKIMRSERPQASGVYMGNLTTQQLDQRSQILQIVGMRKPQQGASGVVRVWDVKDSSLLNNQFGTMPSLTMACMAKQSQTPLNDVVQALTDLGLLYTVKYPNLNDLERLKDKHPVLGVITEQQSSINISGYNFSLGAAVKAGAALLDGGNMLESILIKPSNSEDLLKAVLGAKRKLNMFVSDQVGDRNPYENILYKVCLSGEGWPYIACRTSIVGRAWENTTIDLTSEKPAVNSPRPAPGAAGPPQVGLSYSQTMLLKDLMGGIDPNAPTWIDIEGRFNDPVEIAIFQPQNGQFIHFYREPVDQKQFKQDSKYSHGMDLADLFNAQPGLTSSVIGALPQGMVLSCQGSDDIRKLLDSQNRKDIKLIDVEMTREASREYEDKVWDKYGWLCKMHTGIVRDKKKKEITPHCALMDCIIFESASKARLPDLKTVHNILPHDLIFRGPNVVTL

The assay addresses Nucleoprotein (Lymphocytic choriomeningitis virus (strain Armstrong)) (UniProt P09992). Kind of assay: qHTS for Inhibitors of the Functional Ribonucleoprotein Complex (vRNP) of Lymphocytic Choriomeningitis Arenaviruses (LCMV): LCMV Primary Screen - GLuc reporter signal (AID 1347086). Also: nearly all actives have a fitted effect of over 70% in size. The note with it: LCMV minigenome vRNP cell assay, Gaussia luciferase reporter; series mostly up to 57.5 µM.
For the compound `Cc1scc2c1N(C(=O)CN1CCN(C)CC1)c1ccccc1NC2=O`, the Potency result was “inactive”. Turning to `O=c1cc[nH]c(=S)[nH]1`, the Potency result is “inactive”.

`Cc1cc(CCCOc2c(C)cc(-c3noc(C(F)(F)F)n3)cc2C)on1`: the Potency result was “inactive”. `CCCCCC=CCC=CCCCCCCCC(=O)OCC`: the Potency entry is “inactive”.

As to `CC(N=C(NC#N)Nc1ccncc1)C(C)(C)C` (centres undefined), the Potency entry was “inactive”. Same read-out and setting: for `O=C(OCc1ccccc1)c1ccccc1` the value was “inactive”.

For the compound `CN/C(=C\[N+](=O)[O-])NCCSCc1csc(CN(C)C)n1`, the Potency entry is “inactive”. Take `Cc1c(C)c2c(c(C)c1O)CCC(C)(COc1ccc(CC3SC(=O)NC3=O)cc1)O2` (centres undefined): the Potency result is “inactive”. Turning to `CCCCCC[C@@H](CCC)C(=O)O`, the Potency result was “inactive”.

For `Cn1nnc2c(C(N)=O)ncn2c1=O`, the Potency result is “inactive”. Consider `Cc1cc(CC(=O)O)c(C)n1-c1ccc(Cl)cc1`, for which the Potency entry was “inactive”.

Consider `NCCCC[C@H](N[C@@H](CCc1ccccc1)C(=O)O)C(=O)N1CCC[C@H]1C(=O)O`, for which the Potency result is “inactive”. Regarding `C[C@H]1C[C@@H]2[C@H]([C@@H](O)C[C@@]3(C)[C@H]2CC[C@]3(O)C(=O)CO)[C@@]2(C)C=CC(=O)C=C12`, the Potency entry is “inactive”. Still for that read-out and setting: the result for `C[C@](N)(Cc1ccc(O)cc1)C(=O)O` reads “inactive”; that for `CC(C)CCCC(C)NCCC(C)C` (centres undefined), “inactive”. For the compound `O=C1c2c(O)cccc2Cc2cccc(O)c21`, the Potency result was “inactive”. Consider `CC(C)(C)CC(C)(C)c1ccc(O)c(-n2nc3ccccc3n2)c1`, for which the Potency entry is “inactive”. Consider `CC(=O)OC(C)C[N+](C)(C)C` (centres undefined), for which the Potency result is “inactive”. As to `CCCc1c2oc(C(=O)O)cc(=O)c2cc2c(=O)cc(C(=O)O)n(CC)c12`, the Potency entry is “inactive”. Take `Cc1c(Nc2ncccc2C(=O)O)cccc1C(F)(F)F`: the Potency result was “inactive”. Same read-out and setting: the result for `CSCC[C@H](NC(=O)[C@H](Cc1c[nH]c2ccccc12)NC(=O)CCNC(=O)OC(C)(C)C)C(=O)N[C@@H](CC(=O)O)C(=O)N[C@@H](Cc1ccccc1)C(N)=O` reads “inactive”; that for `CN(CC1(C)CCCO1)S(=O)(=O)c1ccc(Cl)c(S(N)(=O)=O)c1` (centres undefined), “inactive”. Still for that read-out and setting: the result for `Cc1cccn2c(=O)c(-c3nnn[nH]3)cnc12` reads “inactive”; that for `O=C(NCC(O)CO)c1c(I)c(C(=O)NCC(O)CO)c(I)c(N(CCO)C(=O)CO)c1I` (centres undefined), “inactive”; that for `COc1ccccc1OCC(O)CO` (centres undefined), “inactive”. `O=C(O)c1cc(O)c(O)c(O)c1`: the Potency entry is “inactive”. On the same count and under the same terms, the result for `CCn1ccc(NS(=O)(=O)c2ccc(N)cc2)nc1=O` reads “inactive”. As for `Nc1ccc(S(=O)(=O)Nc2ccccn2)cc1`, the Potency entry is “inactive”. On to `CCS(=O)(=O)CCn1c([N+](=O)[O-])cnc1C`, for which the Potency result is “inactive”. The same measure, in the same setting: the result for `O=C(O)c1ccccc1S` reads “inactive”. In the case of `NC[C@H]1O[C@H](O[C@H]2[C@H](O[C@@H]3O[C@H](CO)[C@@H](O)[C@H]3O)C(O)[C@H](N)C[C@@H]2N)[C@H](N)[C@@H](O)[C@@H]1O` (some centres undefined), the activity change, negative = inhibition was 40.8% [at 11.5 µM] (inactive). On to `CCCCCCCCCCCCCCCC(=O)NCCO`, for which the Potency entry is “inactive”. With `COc1ccc(-c2ccc3cc(C(=O)O)ccc3c2)cc1C12CC3CC(CC(C3)C1)C2`, the Potency result was “inactive”.

Take `CC(=O)OCC(=O)[C@@]1(O)CC[C@H]2[C@@H]3CCC4=CC(=O)C=C[C@]4(C)[C@@]3(F)[C@@H](O)C[C@@]21C`: the Potency result is “inactive”. In the case of `Cc1ccc(C(C)C)c(O)c1`, the Potency entry was “inactive”. On the same count and under the same terms, the result for `Oc1ccccc1C=NCc1ccccc1` reads “inactive”; that for `CCN1CCC[C@H]1CNC(=O)c1cc(S(N)(=O)=O)ccc1OC`, “inactive”. Consider `OC[C@H]1O[C@H](O[C@]2(CCl)O[C@H](CCl)[C@@H](O)[C@@H]2O)[C@H](O)[C@@H](O)[C@H]1Cl`, for which the Potency result is “inactive”. Regarding `CN(C)c1ccc2nc3ccc(=[N+](C)C)cc-3sc2c1`, the Potency is 6.85 µM (active).
